PubChem BioAssay (Tox21)
Results filed as inconclusive are left out. Where a call stands in place of a potency, no number is given. Values without a mark were called inactive. Active and inactive are the calls of the source. Unless noted, the call rests on the fitted dose curve; in most records, active means well fitted curve in the direction sought with a large enough effect in the repeat runs; inconclusive means weak or mixed curves; inactive means no such curve, though single readings can be large; an effect the other way counts as inactive or inconclusive.

Key:
[1] = qHTS assay to identify small molecule antagonists of the glucocorticoid receptor (GR) signaling pathway - cell viability counter screen (AID 720693); further: nearly all actives have a fitted effect of over 55% in size
[2] = qHTS assay for identifying genotoxic compounds that show differential cytotoxicity against isogenic chicken DT40 cell lines with known DNA damage response pathways - Rev3 mutant cell line (AID 743014); further: nearly all actives have a fitted effect of over 55% in size; further: potency means the concentration at half of the fitted maximal effect
[3] = qHTS assay for identifying genotoxic compounds that show differential cytotoxicity against isogenic chicken DT40 cell lines with known DNA damage response pathways - Rad54/Ku70 mutant cell line (AID 743015); further: nearly all actives have a fitted effect of over 60% in size; further: potency means the concentration at half of the fitted maximal effect
[4] = qHTS assay to identify small molecule antagonists of the androgen receptor (AR) signaling pathway - cell viability counter screen (AID 743033; further: nearly all actives have a fitted effect of over 45% in size)
[5] = qHTS assay to identify small molecule antagonists of the androgen receptor (AR) signaling pathway using the MDA cell line - cell viability counter screen (AID 743041; further: nearly all actives have a fitted effect of over 45% in size)
Outline: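 Compound exposure lasted 16 h at 37C in MDA-kb2 AR-luc cells stimulated with R1881. Protease-based CellTiter-Fluor reagent was applied for the final 30 min and fluorescence measured.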

[6] = qHTS assay to identify small molecule antagonists of the thyroid receptor (TR) signaling pathway - cell viability counter screen (AID 743064); further: nearly all actives have a fitted effect of over 50% in size; further: potency means the concentration at half of the fitted maximal effect
Outline: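 In rat pituitary GH3.TRE-Luc reporter cells co-exposed to compound and 1 nM T3 for 23.5 h, cytotoxicity was assessed with CellTiter-Fluor in the same wells, read by fluorescence.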

[7] = qHTS assay to identify small molecule antagonists of the thyroid receptor (TR) signaling pathway (AID 743065); further: nearly all actives have a fitted effect of over 55% in size; further: potency means the concentration at half of the fitted maximal effect
Outline: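 GH3.TRE-Luc rat pituitary cells (two TREs driving luciferase) were dosed with compound, then stimulated with 1 nM T3 (final) for 23.5 h at 37 C. ONE-Glo luminescence was the read-out, with CellTiter-Fluor fluorescence as the cytotoxicity counter-screen.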

[8] = tested on: thyroid hormone receptor (rat, GH3 cells); assay: qHTS assay to identify small molecule agonists of the thyroid receptor (TR) signaling pathway (AID 743066; calls by dose curve)
[9] = target: Estrogen receptor (Homo sapiens) (UniProt P03372); assay: qHTS assay to identify small molecule antagonists of the estrogen receptor alpha (ER-alpha) signaling pathway (AID 743069; active means well fitted curve in the direction sought with a large enough effect in the signal ratio in the repeat runs, not every such curve was filed as active; the % refers to the signal ratio)
Outline: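 In this cell-based reporter format, GripTite HEK293 cells harbouring ER-alpha-UAS-bla were grown overnight with 2% charcoal-stripped FBS, dosed with DMSO-dissolved compounds, then challenged with 17beta-estradiol. After 18 hr at 37C, beta-lactamase activity was detected by FRET fluorescence.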

[10] = qHTS assay to identify small molecule antagonists of the estrogen receptor alpha (ER-alpha) signaling pathway - cell viability counter screen (AID 743074; calls by dose curve; further: nearly all actives have a fitted effect of over 45% in size)
[11] = target: Estrogen receptor (Homo sapiens) (UniProt P03372); assay: qHTS assay to identify small molecule agonists of the estrogen receptor alpha (ER-alpha) signaling pathway (AID 743075; calls by dose curve)
[12] = target: Estrogen receptor (Homo sapiens) (UniProt P03372); assay: qHTS assay to identify small molecule agonists of the estrogen receptor alpha (ER-alpha) signaling pathway using the BG1 cell line (AID 743079); further: nearly all actives have a fitted effect of over 20% in size
[13] = qHTS assay to identify small molecule antagonists of the estrogen receptor alpha (ER-alpha) signaling pathway using the BG1 cell line (AID 743080; calls by dose curve;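 further: BG1 cells stimulated with 17beta-estradiol alongside compound; series mostly up to about 70 µM; nearly all actives have a fitted effect of over 25% in size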)
Outline: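 Readout is ONE-Glo luminescence, taken 30 min at room temperature after reagent addition, preceded by a CellTiter-Fluor viability read; BG1-Luc-4E2 cells had received compound and 17beta-estradiol for 21.5 h at 37 C.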

[14] = qHTS assay to identify small molecule antagonists of the estrogen receptor alpha (ER-alpha) signaling pathway using the BG1 cell line - cell viability counter screen (AID 743081);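 further: compound given together with 17beta-estradiol as the ER stimulus; series mostly up to about 70 µM; nearly all actives have a fitted effect of over 45% in size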
[15] = target: Aromatase (Homo sapiens) (UniProt P11511); assay: qHTS assay to identify aromatase inhibitors (AID 743083); further: series mostly up to about 70 µM; nearly all actives have a fitted effect of over 55% in size
[16] = qHTS assay to identify aromatase inhibitors - cell viability counter screen (AID 743084); further: potency means the concentration at half of the fitted maximal effect
[17] = qHTS assay for identifying genotoxic compounds that show differential cytotoxicity against isogenic chicken DT40 cell lines with known DNA damage response pathways - wild type cell line (AID 743012); further: nearly all actives have a fitted effect of over 60% in size; further: potency means the concentration at half of the fitted maximal effect
Outline: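 Luminescent ATP viability signal (CellTiter-Glo, 30 min RT) recorded after wild type DT40 cells were incubated with compounds for 40 h at 37 C/5% CO2.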

[18] = target: Androgen receptor (Homo sapiens) (UniProt P10275); assay: qHTS assay to identify small molecule agonists of the androgen receptor (AR) signaling pathway (AID 743036; active means well fitted activation curve with a large enough effect in the signal ratio in the repeat runs, with a control signal flat, not every such curve was filed as active; the % refers to the signal ratio)
Outline: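 Cell-based FRET reporter assay: HEK293 line with a UAS-beta-lactamase construct, compounds added in DMSO, 16 h exposure at 37C, then 2 h substrate step at room temperature and fluorescence intensity read.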

[19] = target: Androgen receptor (Homo sapiens) (UniProt P10275); assay: qHTS assay to identify small molecule antagonists of the androgen receptor (AR) signaling pathway using the MDA cell line (AID 743042; further: nearly all actives have a fitted effect of over 55% in size)
Outline: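 MDA-kb2 breast carcinoma cells carrying MMTV-luciferase (AR/GR responsive) were co-treated with compounds and the agonist R1881 for 16 h at 37C. Inhibition read as ONE-Glo luminescence; CellTiter-Fluor fluorescence measured in parallel for cytotoxicity.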

Aromatase (Homo sapiens), sequence (P11511 whole entry, looked up): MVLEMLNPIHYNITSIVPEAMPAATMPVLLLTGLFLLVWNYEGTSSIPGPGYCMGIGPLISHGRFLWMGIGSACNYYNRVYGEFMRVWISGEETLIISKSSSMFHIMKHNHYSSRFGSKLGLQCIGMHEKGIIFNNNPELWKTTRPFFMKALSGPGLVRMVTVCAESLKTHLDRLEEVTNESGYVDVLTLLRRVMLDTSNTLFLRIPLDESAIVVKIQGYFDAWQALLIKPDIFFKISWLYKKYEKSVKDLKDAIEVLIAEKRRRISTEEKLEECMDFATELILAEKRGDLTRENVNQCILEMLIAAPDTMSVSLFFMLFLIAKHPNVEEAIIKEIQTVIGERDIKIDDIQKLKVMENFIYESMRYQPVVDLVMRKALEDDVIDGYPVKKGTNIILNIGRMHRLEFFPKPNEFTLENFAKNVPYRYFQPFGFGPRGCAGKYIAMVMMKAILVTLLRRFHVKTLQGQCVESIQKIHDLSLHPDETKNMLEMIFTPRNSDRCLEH
Androgen receptor (Homo sapiens), sequence (P10275 whole entry, looked up): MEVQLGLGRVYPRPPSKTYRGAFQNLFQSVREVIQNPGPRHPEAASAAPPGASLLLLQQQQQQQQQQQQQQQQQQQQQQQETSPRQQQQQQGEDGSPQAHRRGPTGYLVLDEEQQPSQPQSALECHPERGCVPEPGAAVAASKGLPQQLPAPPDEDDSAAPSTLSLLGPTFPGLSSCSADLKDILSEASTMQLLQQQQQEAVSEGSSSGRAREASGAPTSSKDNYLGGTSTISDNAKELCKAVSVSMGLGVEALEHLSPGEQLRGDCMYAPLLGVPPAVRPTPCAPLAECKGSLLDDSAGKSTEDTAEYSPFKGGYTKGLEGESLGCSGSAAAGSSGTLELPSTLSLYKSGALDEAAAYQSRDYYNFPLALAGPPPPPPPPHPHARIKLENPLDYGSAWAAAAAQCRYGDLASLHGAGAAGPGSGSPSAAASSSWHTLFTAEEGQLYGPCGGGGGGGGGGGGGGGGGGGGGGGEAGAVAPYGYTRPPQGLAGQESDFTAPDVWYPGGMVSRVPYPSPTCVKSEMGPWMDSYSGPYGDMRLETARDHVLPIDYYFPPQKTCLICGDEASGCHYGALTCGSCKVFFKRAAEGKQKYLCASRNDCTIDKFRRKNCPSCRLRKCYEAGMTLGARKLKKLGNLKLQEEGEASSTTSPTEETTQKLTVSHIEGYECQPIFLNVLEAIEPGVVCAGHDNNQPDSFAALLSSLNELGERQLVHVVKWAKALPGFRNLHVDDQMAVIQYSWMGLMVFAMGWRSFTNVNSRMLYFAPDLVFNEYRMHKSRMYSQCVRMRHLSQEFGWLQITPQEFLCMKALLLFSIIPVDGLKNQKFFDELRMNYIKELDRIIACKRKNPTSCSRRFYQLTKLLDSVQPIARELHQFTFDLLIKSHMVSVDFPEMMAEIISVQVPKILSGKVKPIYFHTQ
Estrogen receptor (Homo sapiens), sequence (P03372 whole entry, looked up): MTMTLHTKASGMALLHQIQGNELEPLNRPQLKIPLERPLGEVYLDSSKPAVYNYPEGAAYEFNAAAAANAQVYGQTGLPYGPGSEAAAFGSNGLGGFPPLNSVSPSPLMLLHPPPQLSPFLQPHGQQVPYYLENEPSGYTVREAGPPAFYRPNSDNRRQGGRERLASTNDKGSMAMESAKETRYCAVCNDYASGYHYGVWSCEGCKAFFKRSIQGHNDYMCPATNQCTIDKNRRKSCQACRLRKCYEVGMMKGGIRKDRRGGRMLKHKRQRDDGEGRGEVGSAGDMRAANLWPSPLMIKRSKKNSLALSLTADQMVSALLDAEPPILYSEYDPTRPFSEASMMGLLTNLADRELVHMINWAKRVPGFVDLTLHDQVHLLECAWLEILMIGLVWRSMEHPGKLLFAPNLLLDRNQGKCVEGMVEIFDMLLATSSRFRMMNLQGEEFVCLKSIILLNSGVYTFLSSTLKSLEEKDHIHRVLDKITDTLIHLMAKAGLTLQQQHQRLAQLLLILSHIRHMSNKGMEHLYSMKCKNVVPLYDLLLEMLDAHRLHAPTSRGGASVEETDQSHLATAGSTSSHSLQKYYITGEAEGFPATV

Row | SMILES | Potency [1] | Potency [2] | Potency [3] | Potency [4] | Potency [5] | Potency [6] | Potency [7] | Potency [8] | Potency [9] | Potency [10] | Potency [11] | Potency [12] | Potency [13] | Potency [14] | Potency [15] | Potency [16] | Potency [17] | Potency [18] | Potency [19]
1 | CC(CSC(=O)c1ccccc1)C(=O)N1C[C@@H](Sc2ccccc2)C[C@H]1C(=O)O (some centres undefined) | inactive | inactive | inactive | inactive | inactive | inactive | inactive | inactive | inactive | inactive | inactive | inactive | inactive | inactive | inactive | inactive |  |  | 
2 | CCN(CC)CCNC(=O)c1cc(Br)c(N)cc1OC | inactive |  |  | inactive | inactive | inactive | inactive | inactive | inactive | inactive | inactive | inactive | inactive | inactive | inactive | inactive | inactive |  | 
3 | O=C1C(O)=C(O)C(=O)C(O)=C1O | inactive |  |  | inactive | inactive | inactive | inactive | inactive | inactive | inactive | inactive | inactive | inactive | inactive | inactive | inactive | inactive |  | 
4 | CCCCC(CC)CN1C(=O)C2C3C=CC(C3)C2C1=O (centres undefined) | inactive | 27.3 µM (active) |  |  | inactive | 54.5 µM (active) | 48.6 µM (active) | inactive |  | inactive | inactive | inactive | inactive | inactive |  | 54.5 µM (active) | 38.6 µM (active) |  | 
5 | O=C(O)c1ccc(S(=O)(=O)O)cc1C(=O)O | inactive | inactive | inactive | inactive | inactive | inactive | inactive | inactive |  | inactive | inactive | inactive | inactive | inactive | inactive | inactive |  |  | 
6 | CCOc1ccc(N)c([N+](=O)[O-])c1 | inactive |  | inactive | inactive |  | inactive | inactive | inactive | inactive | inactive | inactive | inactive | inactive | inactive | inactive | inactive | inactive |  | 
7 | CCOC(=O)COC(=O)c1cc(Oc2ccc(C(F)(F)F)cc2Cl)ccc1[N+](=O)[O-] | inactive | 12.2 µM (active) | 19.3 µM (active) | inactive |  | inactive | inactive | inactive |  | inactive |  |  |  | inactive |  | inactive |  | inactive | inactive
8 | Cc1cc(N)c2cc(NC(=O)Nc3ccc4nc(C)cc(N)c4c3)ccc2n1 | inactive | 21.1 µM (active) | 16.8 µM (active) | inactive |  | 29.8 µM (active) | 29.8 µM (active) | inactive |  | inactive |  |  |  | inactive | inactive | inactive |  | inactive | 
9 | O=C(O)c1nc(Cl)c(Cl)c(Cl)c1Cl | inactive | inactive | 61.1 µM (active) | inactive | inactive | inactive | inactive | inactive |  | inactive |  |  |  | inactive |  |  |  |  | 
10 | C=C1[C@H]2CC[C@@H]3[C@H]2C(C)(C)CCC[C@]13C | inactive | inactive | inactive | inactive | inactive | inactive | inactive | inactive | inactive | inactive | inactive | inactive | inactive | inactive | inactive | inactive |  |  | 
11 | CC(C)CC(=O)C1C(=O)c2ccccc2C1=O | inactive | inactive |  |  | inactive | inactive |  |  |  | inactive | inactive | inactive | inactive | inactive | inactive | inactive | inactive | inactive | inactive
12 | CC1=CC[C@H](C(C)C)C=C1 | inactive | 68.6 µM (active) |  |  | inactive | inactive |  |  |  | inactive | inactive | inactive | inactive | inactive | inactive | inactive | 61.1 µM (active) |  | 
13 | C[Si](C)(CCCN)O[Si](C)(C)CCCN | inactive |  |  | inactive | inactive | inactive |  |  |  | inactive | inactive | inactive | inactive |  | inactive | inactive | inactive |  | 
14 | Nc1c(CC(=O)O)cccc1C(=O)c1ccc(Br)cc1 | inactive |  | inactive | inactive | inactive | inactive |  | inactive | inactive | inactive | inactive | inactive | inactive | inactive | inactive | inactive | inactive |  | 
15 | CN1C[C@H]2c3ccccc3Oc3ccc(Cl)cc3[C@@H]2C1 | inactive |  | 29.8 µM (active) | inactive | inactive | 15 µM (active) |  |  |  | inactive | inactive | inactive | inactive | inactive |  |  | 26.6 µM (active) |  | 
16 | CCNc1cc(O)ccc1C | inactive |  | inactive | inactive | inactive | inactive | inactive | inactive | inactive | inactive | inactive | inactive | inactive | inactive | inactive | inactive | inactive |  | 
17 | CCCCC | inactive | inactive | inactive | inactive | inactive | inactive | inactive | inactive |  | inactive |  |  |  | inactive |  |  |  |  | 
18 | CCCCC1=NC2(CCCC2)C(=O)N1Cc1ccc(-c2ccccc2-c2nn[nH]n2)cc1 | inactive |  | inactive | inactive |  |  |  |  | inactive | inactive | inactive | inactive | inactive | inactive | inactive |  | inactive |  | 
